This passage reports binding signal results from article PMC8384837, “Expanding the binding specificity for RNA recognition by a PUF domain”.

Positions count from the first letter of the chain named.

Holding throughout (experiment): yeast three-hybrid, YBZ-1, SC-Leu-His + 0.5 mM 3-AT, 4 days
Holding throughout (conditions): tags: N-Gal4 AD-HA kept; label: inside an RPR1-promoter hybrid RNA with tandem MS2 sites; ssRNA

Assay [1] deals with PUM1 PUF domain R7-CTR (Homo sapiens, UniProt Q14671 828-1176, S1079C;N1080T;E1083R). The essentials: (§1)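 Each repeat of the Pumilio-1 PUF domain was randomized at its three base-contacting residues, and these libraries were co-expressed from a centromeric plasmid with matching RNA elements in strain YBZ-1. After four days on SC-Leu (input) or SC-Leu-His + 0.5 mM 3-AT (selection), the repeat regions were PCR-amplified and Illumina-sequenced. The interaction score compares variant frequency between input and selection as a log change, computed in log2 with a pseudocount of 1 for absent variants.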

Assay [2] addresses PUM1 PUF domain R7-EPD (Homo sapiens, UniProt Q14671 828-1176, S1079E;N1080P;E1083D). The essentials:
as §1

Assay [3] addresses PUM1 PUF domain R7-QGG (Homo sapiens, UniProt Q14671 828-1176, S1079Q;N1080G;E1083G). The essentials: as §1
Assay [4] has as its target PUM1 PUF domain R7-RGK (Homo sapiens, UniProt Q14671 828-1176, S1079R;N1080G;E1083K). The essentials:
as §1

Assay [5] deals with PUM1 PUF domain R3-APR (Homo sapiens, UniProt Q14671 828-1176, C935A;R936P;Q939R). The essentials:
as §1

Assay [6] deals with PUM1 PUF domain R3-GRC (Homo sapiens, UniProt Q14671 828-1176, C935G;Q939C). The essentials:
as §1

The target of assay [7] is PUM1 PUF domain R5-AYF (Homo sapiens, UniProt Q14671 828-1176, C1007A;R1008Y;Q1011F). The essentials:
as §1

The target in assay [8] is PUM1 PUF domain R8-RYP (Homo sapiens, UniProt Q14671 828-1176, N1122R;Q1126P). The essentials:
as §1

Assay [9] addresses PUM1 PUF domain R5-GSR (Homo sapiens, UniProt Q14671 828-1176, C1007G;R1008S;Q1011R). The essentials:
as §1

The target in assay [10] is T1, PUM1 PUF domain R6-IYK (Homo sapiens, UniProt Q14671 828-1176, N1043I;Q1047K).
T1 sequence: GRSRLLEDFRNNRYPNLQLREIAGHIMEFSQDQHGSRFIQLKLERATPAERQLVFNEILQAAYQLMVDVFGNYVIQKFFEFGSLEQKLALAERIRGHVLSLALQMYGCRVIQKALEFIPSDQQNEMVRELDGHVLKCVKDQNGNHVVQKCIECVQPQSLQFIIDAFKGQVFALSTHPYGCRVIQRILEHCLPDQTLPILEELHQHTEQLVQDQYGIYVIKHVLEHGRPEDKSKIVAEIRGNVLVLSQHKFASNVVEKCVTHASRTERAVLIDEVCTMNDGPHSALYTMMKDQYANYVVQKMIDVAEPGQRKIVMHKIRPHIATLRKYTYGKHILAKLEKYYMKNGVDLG
The essentials:
as §1

For assay [11], the target named is PUM1 PUF domain R4-PFY (Homo sapiens, UniProt Q14671 828-1176, N971P;H972F;Q975Y). The essentials:
as §1

In assay [12] the target is PUM1 PUF domain R5-ERF (Homo sapiens, UniProt Q14671 828-1176, C1007E;Q1011F). The essentials:
as §1

Assay [13] has as its target T2, PUM1 PUF domain R6-GFK (Homo sapiens, UniProt Q14671 828-1176, N1043G;Y1044F;Q1047K).
T2 sequence: T1 sequence with I216G, Y217F
The essentials:
as §1

For assay [14], the target named is PUM1 PUF domain R3-EWR (Homo sapiens, UniProt Q14671 828-1176, C935E;R936W;Q939R). The essentials:
as §1

Assay [15] addresses PUM1 PUF domain R3-DWQ (Homo sapiens, UniProt Q14671 828-1176, C935D;R936W). The essentials:
as §1

In assay [16] the target is PUM1 PUF domain R1-RRE (Homo sapiens, UniProt Q14671 828-1176, S863R;Q867E). The essentials:
as §1

Assay [17] concerns the target PUM1 PUF domain R5-SQG (Homo sapiens, UniProt Q14671 828-1176, C1007S;R1008Q;Q1011G). The essentials:
as §1

Assay [18] deals with PUM1 PUF domain R5-TPR (Homo sapiens, UniProt Q14671 828-1176, C1007T;R1008P;Q1011R). The essentials: as §1
In assay [19] the target is PUM1 PUF domain R2-LHR (Homo sapiens, UniProt Q14671 828-1176, N899L;Y900H;Q903R). The essentials: as §1
Assay [20] concerns the target PUM1 PUF domain R3-TIE (Homo sapiens, UniProt Q14671 828-1176, C935T;R936I;Q939E). The essentials:
as §1

Consider “GGCUAGAACUAGUGGAUCCCCCGGCGCCCGGCGGCUCGAGCCCGGGUAAGUUUAAAUAGUCUGCAUGCCGCCGGGCGCCAUGCCUGCAGGUCGACUCUAGAAAACAUG”, for which the binding signal in assay [1] is 2.95 log2 enrichment (interaction score); in assay [2], 3.42 log2 enrichment (interaction score); in [3], 3.51 log2 enrichment (interaction score); in [4] it was 6.69 log2 enrichment (interaction score).

Regarding “GGCUAGAACUAGUGGAUCCCCCGGCGCCCGGCGGCUCGAGCCCGGGUAAGUCUAAAUAGUCUGCAUGCCGCCGGGCGCCAUGCCUGCAGGUCGACUCUAGAAAACAUG”, the binding signal in assay [4] is 5.3 log2 enrichment (interaction score).

Regarding “GGCUAGAACUAGUGGAUCCCCCGGCGCCCGGCGGCUCGAGCCCGGGUAAGUGUAAAUAGUCUGCAUGCCGCCGGGCGCCAUGCCUGCAGGUCGACUCUAGAAAACAUG”, the binding signal in [5] is 2.66 log2 enrichment (interaction score); in assay [6] it was 3.23 log2 enrichment (interaction score); in assay [7], 3.62 log2 enrichment (interaction score); in [8], 4.32 log2 enrichment (interaction score); in [9], 1.75 log2 enrichment (interaction score); in assay [10], 2.06 log2 enrichment (interaction score). Moreover, the results for the binding signal in [11], in assay [12] and in [13] were 5.35 log2 enrichment (interaction score), 2.71 log2 enrichment (interaction score) and 2.55 log2 enrichment (interaction score), respectively.

Regarding “GGCUAGAACUAGUGGAUCCCCCGGCGCCCGGCGGCUCGAGCCCGGGUAAGUGUAAUUAGUCUGCAUGCCGCCGGGCGCCAUGCCUGCAGGUCGACUCUAGAAAACAUG”, the binding signal in assay [14] is 3.22 log2 enrichment (interaction score); in assay [5], 2.28 log2 enrichment (interaction score); in [15], 4.15 log2 enrichment (interaction score); in assay [6], 1.22 log2 enrichment (interaction score).

“GGCUAGAACUAGUGGAUCCCCCGGCGCCCGGCGGCUCGAGCCCGGGUAAGUGUAAAUCGUCUGCAUGCCGCCGGGCGCCAUGCCUGCAGGUCGACUCUAGAAAACAUG”: the binding signal in assay [16] is 3.92 log2 enrichment (interaction score).

As to “GGCUAGAACUAGUGGAUCCCCCGGCGCCCGGCGGCUCGAGCCCGGGUAAGUGUGAAUAGUCUGCAUGCCGCCGGGCGCCAUGCCUGCAGGUCGACUCUAGAAAACAUG”, the binding signal in assay [17] was 3.41 log2 enrichment (interaction score).

Consider “GGCUAGAACUAGUGGAUCCCCCGGCGCCCGGCGGCUCGAGCCCGGGUAAGUGUAAAUUGUCUGCAUGCCGCCGGGCGCCAUGCCUGCAGGUCGACUCUAGAAAACAUG”, for which the binding signal in assay [16] is 2.91 log2 enrichment (interaction score).

In the case of “GGCUAGAACUAGUGGAUCCCCCGGCGCCCGGCGGCUCGAGCCCGGGUAAGUGUAAAUGGUCUGCAUGCCGCCGGGCGCCAUGCCUGCAGGUCGACUCUAGAAAACAUG”, in [16], the binding signal is 2.12 log2 enrichment (interaction score).

On to “GGCUAGAACUAGUGGAUCCCCCGGCGCCCGGCGGCUCGAGCCCGGGUAAGUGUCAAUAGUCUGCAUGCCGCCGGGCGCCAUGCCUGCAGGUCGACUCUAGAAAACAUG”, for which the binding signal was 5.18 log2 enrichment (interaction score) in assay [18], 5.07 log2 enrichment (interaction score) in [9] and 3.35 log2 enrichment (interaction score) in [12].

As for “GGCUAGAACUAGUGGAUCCCCCGGCGCCCGGCGGCUCGAGCCCGGGUAAGUGUUAAUAGUCUGCAUGCCGCCGGGCGCCAUGCCUGCAGGUCGACUCUAGAAAACAUG”, the binding signal in assay [17] was 0.27 log2 enrichment (interaction score); in [9], 3.01 log2 enrichment (interaction score); in assay [12] it was 3.92 log2 enrichment (interaction score).

As to “GGCUAGAACUAGUGGAUCCCCCGGCGCCCGGCGGCUCGAGCCCGGGUAAGUGUAUAUAGUCUGCAUGCCGCCGGGCGCCAUGCCUGCAGGUCGACUCUAGAAAACAUG”, the binding signal in assay [11] was 3.71 log2 enrichment (interaction score).

For the sequence “GGCUAGAACUAGUGGAUCCCCCGGCGCCCGGCGGCUCGAGCCCGGGUAAGUGUAAAAAGUCUGCAUGCCGCCGGGCGCCAUGCCUGCAGGUCGACUCUAGAAAACAUG”, in assay [19], the binding signal was 3.5 log2 enrichment (interaction score).

Turning to “GGCUAGAACUAGUGGAUCCCCCGGCGCCCGGCGGCUCGAGCCCGGGUAAGUGUAAGUAGUCUGCAUGCCGCCGGGCGCCAUGCCUGCAGGUCGACUCUAGAAAACAUG”, the binding signal in assay [14] is 0.97 log2 enrichment (interaction score); in [5] it was 1.67 log2 enrichment (interaction score); in assay [6], 0.66 log2 enrichment (interaction score); in assay [20], 4.39 log2 enrichment (interaction score).

Regarding “GGCUAGAACUAGUGGAUCCCCCGGCGCCCGGCGGCUCGAGCCCGGGUAAGCGUAAAUAGUCUGCAUGCCGCCGGGCGCCAUGCCUGCAGGUCGACUCUAGAAAACAUG”, in assay [8], the binding signal was 6.03 log2 enrichment (interaction score).
